Targets with the largest changes are over-represented here; the source holds about 21,000 in all.
Molecular target: PYCR1_P32322_95_HIVVSCAAGVTISSIEK (UniProt P32322)
Assay: probe-labelled cysteine peptide fold change vs DMSO (competition) (log2 fold change); higher = less target engagement (more negative = stronger competition)
Conditions: THP-1, incubation time: 4 h
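Note: competitive chemoproteomic profiling in live THP-1 cells with an iodoacetamide desthiobiotin (IA-DTB) probe, comparing probe-labelled peptide intensities in compound-treated cells against DMSO-treated controls.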

CC1Cc2ccccc2N1C(=O)C1CCCN(C(=O)CCl)C1 (mixture of isomers) [TRIM25 ligand 11 (diastereomer mixture)]
probe-labelled cysteine peptide fold change (10 µM): 0.0152 | probe-labelled cysteine peptide fold change (50 µM): 0.0688

From the supplement of paper PMC12067093, “Discovery and optimisation of a covalent ligand for TRIM25 and its application to targeted protein ubiquitination” (Chemical Science, 2025)
